According to PubChem BioAssay (NCI):
This is part of a sample that, as a whole, favours compounds with a hit. Of some 83,000 tested, about 20% had one in any assay.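 Method: cells in 96-well plates; compound added at one concentration; 48 h incubation; percent growth measured; values under 10 scored active.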 Unmarked numbers belong to inactive results. Active and inactive are the calls of the source.

How the values were obtained:
Assay in all cases: NCI-60 one-dose screen, 48 h (100 = growth as untreated, 0 = no growth, -100 = all killed)
[1] = system: HCT-15 colon; details: 10 µM unless noted
[2] = system: HT29 colon; details: 10 µM unless noted
[3] = system: SNB-75 CNS; details: 10 µM unless noted
[4] = system: SNB-19 CNS; details: 10 µM unless noted
[5] = system: U251 CNS; details: 10 µM unless noted
[6] = system: PC-3 prostate; details: 10 µM unless noted
[7] = system: SK-MEL-5 melanoma; details: 10 µM unless noted
[8] = system: UACC-62 melanoma; details: 10 µM unless noted
[9] = system: SK-MEL-28 melanoma; details: 10 µM unless noted
[10] = system: SK-MEL-2 melanoma; details: 10 µM unless noted
[11] = system: EKVX NSCLC; details: 10 µM unless noted
[12] = system: SN12C renal; details: 10 µM unless noted
[13] = system: UO-31 renal; details: 10 µM unless noted
[14] = system: TK-10 renal; details: 10 µM unless noted
[15] = system: ACHN renal; details: 10 µM unless noted
[16] = system: CAKI-1 renal; details: 10 µM unless noted
[17] = system: HL-60(TB) leukemia; details: 10 µM unless noted
[18] = system: CCRF-CEM leukemia; details: 10 µM unless noted
[19] = system: LOX IMVI melanoma; details: 10 µM unless noted
[20] = system: A498 renal; details: 10 µM

SMILES | growth [1] | growth [2] | growth [3] | growth [4] | growth [5] | growth [6] | growth [7] | growth [8] | growth [9] | growth [10] | growth [11] | growth [12] | growth [13] | growth [14] | growth [15] | growth [16] | growth [17] | growth [18] | growth [19] | growth [20]
C[C@]12CC[C@H]3[C@@H](C[C@@H]4SC(Nc5ccccc5)=N[C@@]45CC(O)CC[C@]35C)[C@@H]1CCC2O (stereo not given in full) | -30.2% (active) | -38.5% (active) | -5.43% (active) | 26.5% | -30.1% (active) | 39.2% | 34.5% | 39.8% | 27.3% | 51.7% | 73.2% | 10.1% | 26.1% | 65% | 36.8% | 49% | 15.7% | 0.738% (active) | – | –
O=C(Nc1ccc(Cl)cc1)Nc1nccs1 | 33% | 10.7% | 1.2% (active) | 64.9% | 22.3% | 13.3% | 31.2% | 50.3% | 50.5% | – | – | 50.4% | 40.3% | – | 54.4% | 22.6% | – | 6.31% (active) | 46.3% | 8.26% (active)
Cc1cc(N(CCCl)CCCl)ccc1/C=N\NC(=O)c1ccncc1 | 88.9% | 98.3% | 87.1% | 106% | 90.5% | 88.9% | 76.1% | 53.1% | 99.7% | 120% | 94.3% | 64.5% | 82.5% | 93.1% | 73.9% | 33.2% | 53.4% | 68.2% | – | -94.9% (active)
CN(C)CC(C(=O)Cc1ccccc1)c1ccccc1 (stereo not given) | 37.2% | 30% | 73.4% | 100% | 110% | 73.2% | 97.2% | 112% | 96.5% | 82.2% | 110% | 93.6% | -74% (active) | -38.1% (active) | 102% | 82.1% | 66.3% | 67.1% | – | 90.5%
CO[C@H](C(=O)O)[C@@H]1Cc2cc3cc(OC4CC(OC5CC(O)C(O)C(C)O5)C(O)C(C)O4)c(C)c(O)c3c(O)c2C(=O)[C@H]1OC1CC(OC2CC(OC3CC(C)(O)C(O)C(C)O3)C(O)C(C)O2)C(O)C(C)O1 (stereo not given in full) | 38.7% | 7.12% (active) | -55.1% (active) | 10.8% | 10.1% | 19.7% | -17.2% (active) | -68.1% (active) | -5.84% (active) | – | 31.3% | 15.3% | 8.85% (active) | 24.2% | 2.89% (active) | 25.7% | – | 23.8% | -6.05% (active) | -55.7% (active)
O=C1N[C@@H]2[C@@H](O)[C@@H](O)[C@H](O)C[C@H]2c2cc3c(c(O)c21)OCO3 | 1.81% (active) | -14.9% (active) | -25.3% (active) | -8.68% (active) | -10.5% (active) | -8.66% (active) | -72.7% (active) | -48.3% (active) | – | -63.6% (active) | -26.3% (active) | -18.4% (active) | -31% (active) | -12.6% (active) | -45.5% (active) | -7.77% (active) | -37.8% (active) | 2.84% (active) | -48.8% (active) | -53.4% (active)
CC(=O)C(c1c(O)c2ccccc2oc1=O)c1cc(=O)oc2c1ccc1ccccc12 (stereo not given) | 101% | 109% | 67.8% | 90.7% | 91.5% | 85.7% | 96.5% | 91.1% | 110% | – | 92.1% | 87.1% | 80.3% | 116% | 101% | – | 96.9% | 94.5% | 96.6% | 79.8%
CN1C(=O)C23CC4(C56CC78SSC(CO)(C(=O)N7C5Nc5ccccc56)N(C)C8=O)c5ccccc5NC4N2C(=O)C1(CO)SS3 (stereo not given) | -82.3% (active) | -77.3% (active) | -100% (active) | -98.3% (active) | -100% (active) | -99.5% (active) | -95% (active) | -95.6% (active) | -90.6% (active) | -84.6% (active) | -62.3% (active) | -100% (active) | -100% (active) | -90.2% (active) | -100% (active) | -98.7% (active) | -63.1% (active) | -11.2% (active) | – | -98.9% (active)
NC(=O)c1c(Br)n(C2OC(CO)C(O)C2O)c2ncnc(N)c12 (stereo not given) | 3.75% (active) | 16.3% | 37.5% | 53.9% | 33.4% | -10.5% (active) | 50.7% | 8.21% (active) | -4.78% (active) | – | -2.28% (active) | 13.4% | 1.86% (active) | 30.4% | 12.1% | – | -37.2% (active) | -34.4% (active) | 1.47% (active) | -29.9% (active)
C=CC[n+]1ccc(-c2cc[n+](CC=C)cc2)cc1 | 96.4% | 29.1% | 92.5% | 111% | 89.4% | 90.9% | 71.4% | 110% | 102% | – | – | 103% | 95% | 126% | 103% | 94.2% | 93.3% | 84.7% | 101% | 100%
COC(=O)[C@@]1(O)C[C@H]2O[C@]1(C)n1c3ccccc3c3c4c(c5c6ccccc6n2c5c31)C(=O)NC4 | -29.3% (active) | -24.6% (active) | -97.1% (active) | -27.9% (active) | -67.1% (active) | -50.3% (active) | -89.4% (active) | -47.4% (active) | -58.9% (active) | – | -30.9% (active) | -47.2% (active) | -57.9% (active) | -86.3% (active) | -27.3% (active) | -97.5% (active) | – | 0.604% (active) | -69.2% (active) | -96.6% (active)
